Experimental data as given in PubChem BioAssay.
Results filed as inconclusive are left out. Activity calls are given as the source filed them.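 The calls were made as follows, unless noted: active = viability at or below 10% of carrier control in both of two separate runs; inconclusive = viability at or below 10% in only one of the two runs; inactive = the rest.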

Experiments:
[1] = Her2 expression decrease, cell viability multiplex – SKBR3 breast tumor cells, AlphaScreen, ATP viability, primary screen (AID 461;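 active = Her2 level under about 52% in both replicate screens, with viability over 70% of control, limit read from the data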;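 as to Her2 level: lower value means less Her2 protein in the cells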;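 as to viability: percent of carrier control wells set as 100% viability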); details: SKBR3 Her2 protein level, 18-24 h, measured here: SKBR3 viability, ATP luminescence, at 10 µM
[2] = target: Receptor tyrosine-protein kinase erbB-2 (Homo sapiens) (UniProt P04626); test: as above; details: 18-24 h, at 10 µM, stronger effect = lower value
[3] = reduced viability of SK-BR-3 breast cancer cells – cell-based, 24 h, human, pilot screen (AID 572); details: SK-BR-3 viability, CellTiter-Glo luminescence, at 10 µM, stronger effect = lower value;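 also: compound exposure lasted between 18 and 24 h rather than exactly 24 h; 100% = carrier-treated control wells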
[4] = HUVEC growth inhibition – cell-based, human, primary screen (AID 575;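 active = viability at or below 30% in both replicate assays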;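 also: 100% = median of untreated cell wells with 0.1% DMSO on each plate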); details: HUVEC proliferation, CellTiter-Glo luminescence, 72 h; at 10 µM; stronger effect = lower value
[5] = H69AR cell proliferation blockers – human, duplicate replicates, primary screen (AID 580;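 active = viability at or under a set limit in both replicates, limit being median viability minus 3 SD, cut at about 48% in these data, passing the limit was not always enough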;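 also: 100% = mean luminescence of untreated wells and 0% = no signal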); details: H69AR lung tumor cells viability, ATP luminescence, 72 h; at 10 µM; stronger effect = lower value
[6] = MRP1 drug-resistance reversers in H69AR cells – cell-based, doxorubicin co-treatment, pilot screen (AID 601;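 active = viability loss from added drug above about 55%, and viability with drug at most 40%, in both replicates, limit read from the data, passing the limit was not always enough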); details: CellTiter-Glo, 72 h, at 10 µM; for differential viability (reversal): stronger effect = higher value
[7] = yeast transport mutant growth inhibition pilot in 384-well plates, post-Golgi transport modulator project (AID 636; in the data active = inhibition above about 31%); details: absorbance 615 nm, about 18 h, stronger effect = higher value
[8] = growth suppression of yeast trafficking mutant, preliminary HTS, modulators of trafficking downstream of Golgi apparatus project, 1536-format plate, OD 615 nm (AID 637; in the data active = inhibition above about 30%); details: yeast transport mutant growth, absorbance 615 nm, 18 h; stronger effect = higher value
[9] = S. cerevisiae growth inhibition in permissive medium (OD615), pilot counter-assay for S. cerevisiae lifespan shortening project, permissive growth control (AID 705;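 active = growth inhibition above 25% in both replicates, a cutoff set 3 SD above the mean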); details: OD615, 24 h, at 10 µM, stronger effect = higher value
[10] = S. cerevisiae growth inhibition in restrictive medium, OD615, pilot screen, restrictive growth control, yeast lifespan reduction project (AID 706;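 active = growth inhibition above a set limit, 3 SD over mean compound inhibition, in both replicates, cut at about 43% in these data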;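 also: modified DeaD lifespan yeast strain shifted to restrictive glucose medium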); details: OD615, 48 h, at 10 µM, stronger effect = higher value
[11] = doxorubicin toxicity protection in MRP-1 cells – H69AR cells, CellTiter-Glo, duplicate, MRP-1 activator project, pilot screen (AID 807;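 active = viability increase at or above a cutoff of the median across tested compounds plus 3 SD, cut at about 8.5% in these data, passing the limit was not always enough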;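 also: compound pretreatment 18-22 h then 72 h combined with doxorubicin; 0% = doxorubicin alone and 100% = vehicle without doxorubicin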); details: H69AR viability with doxorubicin, CellTiter-Glo luminescence; at 10 µM; stronger effect = higher value
[12] = viability of HCT116 without oncogenic beta-catenin – human colon tumor cells, pilot screen (AID 823;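 active = cell viability at or below a set limit in both duplicate runs, the limit being the all-compound median minus 4 SD, cut at about 23% in these data, passing the limit was not always enough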;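 also: 0% = wells killed by 20 µM Hyamine and 100% = untreated DMSO cell wells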); details: HCT116 beta-catenin knockout viability, CellTiter-Glo, 60 h; at 10 µM; stronger effect = lower value
[13] = viability of PTEN-null HCT116 cells – cell-based, HCT116 clonal line, CellTiter-Glo, pilot screen (AID 824;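 active = viability at or below 27.92% in each of two runs, the all-compound median minus 4 SD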;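 also: 0% = 20 µM Hyamine control and 100% = vehicle cell control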); details: HCT116 PTEN-deleted viability, 60 h, at 10 µM, stronger effect = lower value
[14] = RAM pathway blockade in budding yeast – dse1pr::URA3 reporter, 5-FOA selection, pilot screen (AID 869;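 active = inhibition over a set limit, the all-compound mean plus 3 SD, in both replicate runs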;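 also: 0% = DMSO wells with no growth and 100% = 10 µM 1-NA-PP1 with full growth; RAM network block rescues cells from 5-FOA so hits raise OD615 growth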); details: S. cerevisiae dse1pr::URA3 5-FOA growth, OD615, 2 d; at 10 µM; stronger effect = higher value; strain carries analog-sensitive mutant Cbk1 kinase
[15] = H69AR cells + 2 uM doxorubicin, measured here: viability with 2 uM doxorubicin, stronger effect = lower value
[16] = H69AR cells, compound alone cytotoxicity

Sequence of Receptor tyrosine-protein kinase erbB-2 (Homo sapiens) (P04626 whole entry, looked up): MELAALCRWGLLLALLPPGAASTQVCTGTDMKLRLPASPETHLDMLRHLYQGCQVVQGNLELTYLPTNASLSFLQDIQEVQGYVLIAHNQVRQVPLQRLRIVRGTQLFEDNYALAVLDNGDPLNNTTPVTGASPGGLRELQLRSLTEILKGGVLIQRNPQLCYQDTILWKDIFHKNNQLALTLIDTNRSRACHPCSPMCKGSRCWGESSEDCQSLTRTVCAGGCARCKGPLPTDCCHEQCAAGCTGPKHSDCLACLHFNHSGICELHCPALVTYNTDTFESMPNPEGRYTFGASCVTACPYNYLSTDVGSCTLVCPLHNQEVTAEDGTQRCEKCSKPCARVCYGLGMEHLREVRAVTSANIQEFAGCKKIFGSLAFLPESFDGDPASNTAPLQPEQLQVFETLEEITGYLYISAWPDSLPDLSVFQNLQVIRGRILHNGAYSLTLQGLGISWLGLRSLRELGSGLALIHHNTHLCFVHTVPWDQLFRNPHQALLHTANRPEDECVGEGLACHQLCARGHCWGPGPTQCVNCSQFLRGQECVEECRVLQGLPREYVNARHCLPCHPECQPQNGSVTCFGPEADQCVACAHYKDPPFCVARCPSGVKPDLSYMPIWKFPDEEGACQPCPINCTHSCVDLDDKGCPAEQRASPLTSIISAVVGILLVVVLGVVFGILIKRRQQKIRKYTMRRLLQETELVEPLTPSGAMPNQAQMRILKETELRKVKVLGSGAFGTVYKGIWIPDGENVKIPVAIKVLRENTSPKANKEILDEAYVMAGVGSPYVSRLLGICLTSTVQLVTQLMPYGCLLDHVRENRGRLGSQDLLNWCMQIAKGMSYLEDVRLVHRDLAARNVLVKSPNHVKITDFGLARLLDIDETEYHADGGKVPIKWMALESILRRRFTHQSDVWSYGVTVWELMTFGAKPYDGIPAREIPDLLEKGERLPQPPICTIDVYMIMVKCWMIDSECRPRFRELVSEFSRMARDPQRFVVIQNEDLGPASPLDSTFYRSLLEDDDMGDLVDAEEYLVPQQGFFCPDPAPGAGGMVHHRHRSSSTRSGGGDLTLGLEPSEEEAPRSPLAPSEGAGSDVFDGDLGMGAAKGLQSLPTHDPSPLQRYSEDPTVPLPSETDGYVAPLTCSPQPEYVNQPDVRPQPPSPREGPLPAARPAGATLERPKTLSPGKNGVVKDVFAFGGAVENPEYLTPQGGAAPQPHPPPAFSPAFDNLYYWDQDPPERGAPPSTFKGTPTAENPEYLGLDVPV

CC(C)COC(=O)C1C2C=CC3(CN(C(C)c4ccc(Br)cc4)C(=O)C13)O2 (configuration not stated)
94.9%: viability [6, 16]
inactive: Her2 level [2] 100% | viability [3] 114% | viability [4] 101% | viability [5] 94.9% | differential viability (reversal) ([6]; H69AR cells + 2 uM doxorubicin) 11.3% | inhibition [7] -6.53% | inhibition [8] -5.74% | growth inhibition [9] -9.09% | growth inhibition [10] 5.3% | viability increase [11] -2.82% | viability [12] 98.3% | viability [13] 95.8% | inhibition [14] 0.915%
114%: viability [1]
83.6%: viability [6, 15]

CN(C)/C=C1\N=C(c2ccc(Cl)cc2Cl)OC1=O
inactive: Her2 level [2] 108% | viability [3] 102% | viability [4] 92.7% | viability [5] 95.9% | differential viability (reversal) ([6]; H69AR cells + 2 uM doxorubicin) 19.6% | inhibition [7] -3.29% | inhibition [8] -3.97%
102%: viability [1]
95.9%: viability [6, 16]
76.3%: viability [6, 15]

COc1ccc(-c2nc(CS(=O)CC(=O)N3CCCC3)c(C)o2)cc1 (configuration not stated)
inactive: Her2 level [2] 91% | viability [3] 92.5% | viability [4] 80.8% | viability [5] 83.9% | differential viability (reversal) ([6]; H69AR cells + 2 uM doxorubicin) 2.07% | inhibition [7] -2.67% | inhibition [8] 3.77% | growth inhibition [9] -4.09% | growth inhibition [10] 5.46% | viability increase [11] -2.14% | viability [12] 91.8% | viability [13] 90.7% | inhibition [14] 2.27%
92.5%: viability [1]
81.8%: viability [6, 15]
83.9%: viability [6, 16]

OC(CN1CCN(c2ccccc2)CC1)c1ccc2c(c1)CCN2 (configuration not stated)
87.5%: viability [1]
69.5%: viability [6, 16]
inactive: Her2 level [2] 110% | viability [3] 87.5% | viability [4] 95.3% | viability [5] 69.5% | differential viability (reversal) ([6]; H69AR cells + 2 uM doxorubicin) -26% | inhibition [7] -2.4% | inhibition [8] 3.33% | growth inhibition [9] -10.4% | growth inhibition [10] -5.32% | viability increase [11] -6.11% | viability [12] 83.9% | viability [13] 84.4% | inhibition [14] 0.78%
95.5%: viability [6, 15]

Cc1cccc(-n2c(=O)cc(N3CCN(c4ccc(F)cc4)CC3)[nH]c2=O)c1
inactive: Her2 level [2] 110% | viability [3] 85.5% | viability [4] 66.5% | viability [5] 71.9% | differential viability (reversal) ([6]; H69AR cells + 2 uM doxorubicin) 0.095% | inhibition [7] -2.13% | inhibition [8] -2.33% | growth inhibition [9] -12.5% | growth inhibition [10] -8.2% | viability increase [11] -5.2% | viability [12] 79.3% | viability [13] 66.1% | inhibition [14] 4.09%
71.9%: viability [6, 16]
85.5%: viability [1]
71.8%: viability [6, 15]

O=C(COc1ccccc1)N1CCN(c2ncnc3c2cnn3-c2ccccc2)CC1
inactive: Her2 level [2] 77% | viability [3] 97% | viability [4] 58.6% | viability [5] 74.8% | inhibition [7] -8.77% | inhibition [8] -3.65%
97%: viability [1]

Cc1cccc(OCC(=O)N2CCC(c3ccccc3)C2)c1 (configuration not stated)
104%: viability [1]
inactive: Her2 level [2] 112% | viability [3] 104% | viability [4] 98% | viability [5] 92.8% | differential viability (reversal) ([6]; H69AR cells + 2 uM doxorubicin) 1.84% | inhibition [7] -4.05% | inhibition [8] -1.83% | growth inhibition [9] -17.9% | growth inhibition [10] -6.05% | viability increase [11] -0.58% | viability [12] 83% | viability [13] 83.7% | inhibition [14] 0.225%
92.8%: viability [6, 16]
90.9%: viability [6, 15]

Cc1csc(NC(=O)CSc2nnc(Cc3cccn3C)n2-c2ccc(F)cc2)n1
77.5%: viability [1]
88.8%: viability [6, 15]
inactive: Her2 level [2] 94% | viability [3] 77.5% | viability [4] 84.8% | viability [5] 89.8% | differential viability (reversal) ([6]; H69AR cells + 2 uM doxorubicin) 1.05% | inhibition [7] 4.67% | inhibition [8] -1.64% | growth inhibition [9] -9.58% | growth inhibition [10] -0.31% | viability increase [11] -2.25% | viability [12] 94% | viability [13] 95.5% | inhibition [14] 4.11%
89.8%: viability [6, 16]

CC1CC(C)CN(c2ncnc3c2cnn3-c2ccc(Cl)cc2)C1 (configuration not stated)
inactive: Her2 level [2] 89.5% | viability [3] 91.5% | viability [4] 88.5% | viability [5] 80.6% | differential viability (reversal) ([6]; H69AR cells + 2 uM doxorubicin) 3.71% | inhibition [7] 0.53% | inhibition [8] -1.64% | growth inhibition [9] -5.74% | growth inhibition [10] -8.12% | viability increase [11] 5.58% | viability [12] 88.1% | viability [13] 95.3% | inhibition [14] 2.44%
80.6%: viability [6, 16]
76.9%: viability [6, 15]
91.5%: viability [1]

CC[C@H]1OC(=O)C[C@@H](O)[C@H](C)[C@@H](O[C@@H]2O[C@H](C)C[C@H](N(C)C)[C@H]2O)[C@@H](CC=O)C[C@@H](C)C(=O)C=C[C@]2(C)O[C@H]2[C@@H]1C
39.1%: viability [6, 16]
active: Her2 level [2] 19.5%
45.8%: viability [6, 15]
inactive: viability [3] 162% | viability [4] 53.5% | differential viability (reversal) ([6]; H69AR cells + 2 uM doxorubicin) -6.67%
162%: viability [1]

CC(=O)O[C@]1(C(C)=O)CC[C@H]2[C@@H]3C[C@H](C)C4=CC(=O)CC[C@]4(C)[C@H]3CC[C@@]21C
153%: viability [1]
1.8%: viability [6, 16]
inactive: Her2 level [2] 65% | viability [3] 153% | viability [4] 83.3% | differential viability (reversal) ([6]; H69AR cells + 2 uM doxorubicin) -5.03%
6.83%: viability [6, 15]

Cc1ccc(-n2ncc3c(N4CCN(c5ccccc5)CC4)ncnc32)c(C)c1
93%: viability [1]
inactive: Her2 level [2] 79% | viability [3] 93% | viability [4] 57.9% | viability [5] 80.3% | inhibition [7] -2.93% | inhibition [8] 1.94%

Cn1c(=O)n(Cc2ccccc2)c(=O)c2c1nc(NCC1CCCO1)n2Cc1ccccc1 (configuration not stated)
inactive: Her2 level [2] 103% | viability [3] 81.5% | viability [4] 74.4% | viability [5] 73.3% | inhibition [7] 0.79% | inhibition [8] -0.18%
81.5%: viability [1]
